Results: PubChem BioAssay (Tox21)
Results filed as inconclusive are left out. Activity calls are given as the source filed them. Unless noted, calls come from the whole dose curve; as a rule, active = well fitted curve in the direction sought with a large enough effect in the repeat runs; inconclusive = weak or mixed curves; inactive = no such curve, though single readings can be large; an effect the other way counts as inactive or inconclusive.

Key:
[1] = qHTS assay to identify aromatase inhibitors - cell viability counter screen (AID 743084);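 note: cells stimulated with testosterone during compound exposure; nearly all actives have a fitted effect of over 55% in size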
[2] = molecular target: Aryl hydrocarbon receptor (Homo sapiens) (UniProt P35869); test: qHTS assay to identify small molecule that activate the aryl hydrocarbon receptor (AhR) signaling pathway (AID 743085);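 note: HG2L7.5c1 human HepG2 liver cells with stably integrated DRE-driven firefly reporter; series mostly up to about 70 µM; nearly all actives have a fitted effect of over 15% in size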
Summary of the method: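 HepG2 cells (HG2L7.5c1) stably carrying a firefly luciferase reporter driven by 20 dioxin responsive elements were exposed to compound for 24 h at 37C after a 5 h settling period; luminescence rise (ONE-Glo) indicated activation.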

[3] = qHTS assay to identify small molecule that activate the aryl hydrocarbon receptor (AhR) signaling pathway - cell viability counter screen (AID 743086);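 note: HepG2 liver cells carrying the AhR DRE luciferase reporter; series mostly up to about 70 µM; nearly all actives have a fitted effect of over 45% in size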
Summary of the method: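 Cytotoxicity counter screen: CellTiter-Fluor signal (30 min, 37 C) in 4000 HepG2 cells/well carrying the DRE-luciferase reporter, following 24 h compound exposure at 37 C.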

[4] = molecular target: Peroxisome proliferator-activated receptor gamma (Homo sapiens) (UniProt P37231); test: qHTS assay to identify small molecule agonists of the peroxisome proliferator-activated receptor gamma (PPARg) signaling pathway (AID 743094; active = well fitted activation curve with a large enough effect in the signal ratio in the repeat runs, not every such curve was filed as active; the % refers to the signal ratio; note: potency is the fitted concentration of half-maximal effect)
Summary of the method: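 GeneBLAzer PPARg UAS-bla HEK293H cells were plated, rested 5 h, then exposed to compounds for 17 h at 37C. Beta-lactamase activity was read by LiveBLAzer B/G FRET substrate fluorescence after 1 h at room temperature.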

[5] = molecular target: Peroxisome proliferator-activated receptor gamma (Homo sapiens) (UniProt P37231); test: qHTS assay to identify small molecule antagonists of the peroxisome proliferator-activated receptor gamma (PPARg) signaling pathway (AID 743191; calls by dose curve; note: series mostly up to about 63 µM; nearly all actives have a fitted effect of over 30% in size)
Summary of the method: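 Beta-lactamase reporter under UAS control in HEK293H PPARg-bla cells; compound treatment 17 h at 37C. Read-out: fluorescence intensity after 1 h room-temperature incubation with LiveBLAzer B/G FRET substrate.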

[6] = qHTS assay to identify small molecule antagonists of the peroxisome proliferator-activated receptor gamma (PPARg) signaling pathway - cell viability counter screen (AID 743194); note: nearly all actives have a fitted effect of over 55% in size
Summary of the method: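 Viability was measured as CellTiter-Glo luminescence in GeneBLAzer PPARg UAS-bla HEK293H cells. These cells had been exposed 17 h at 37 C to compounds together with rosiglitazone at 50 nM final, with the beta-lactamase readout taken in the same wells.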

[7] = qHTS assay for small molecule agonists of the antioxidant response element (ARE) signaling pathway (AID 743202; active = well fitted activation curve with a large enough effect in the signal ratio in the repeat runs, not every such curve was filed as active; the % refers to the signal ratio)
Summary of the method: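 Quantitative high-throughput format in HepG2 cells bearing an integrated ARE-beta-lactamase reporter. Compound exposure lasted 16 h at 37 C, and fluorescence was read 2 h after adding LiveBLAzer B/G substrate at room temperature.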

[8] = qHTS assay for small molecule agonists of the antioxidant response element (ARE) signaling pathway - cell viability counter screen (AID 743203; calls by dose curve; note: nearly all actives have a fitted effect of over 55% in size)
Summary of the method: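 ARE-bla HepG2 cells were plated, rested 5 h at 37C/5% CO2, then exposed to compounds in DMSO for 16 h. Viability was read as CellTiter-Glo luminescence after 30 min at room temperature, in the same wells as the ARE screen.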

[9] = qHTS assay for small molecule activators of the heat shock response signaling pathway - cell viability counter screen (AID 743209); note: nearly all actives have a fitted effect of over 50% in size
Summary of the method: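 HSE-bla HeLa cells plated overnight, then exposed to Tox21 compounds (23 nL in DMSO) for 5 h at 37 C. After the bla reporter read, CellTiter-Glo was added in the same wells and luminescence read after 30 min at room temperature.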

[10] = qHTS assay for small molecule activators of the heat shock response signaling pathway (AID 743210; active = well fitted activation curve with a large enough effect in the signal ratio in the repeat runs, with a control signal flat, not every such curve was filed as active; the % refers to the signal ratio;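 note: HeLa cells with beta-lactamase reporter driven by heat shock elements; series mostly up to about 63 µM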)
Summary of the method: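 HeLa HSE-bla cells, overnight plating; cpd in DMSO 5 h, 37 C; LiveBLAzer B/G FRET substrate 2.5 h RT; fluorescence intensity read.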

[11] = qHTS assay to identify small molecule agonists of the peroxisome proliferator-activated receptor delta (PPARd) signaling pathway - cell viability counter screen (AID 743211); note: nearly all actives have a fitted effect of over 55% in size
Summary of the method: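 PPARd-bla HEK293H cells (UAS-beta-lactamase reporter) were treated with compounds for 17 h at 37 C. Viability was then read in the same wells by CellTiter-Glo luminescence after 30 min at room temperature.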

[12] = qHTS assay to identify small molecule antagonists of the peroxisome proliferator-activated receptor delta (PPARd) signaling pathway - cell viability counter screen (AID 743213); note: nearly all actives have a fitted effect of over 50% in size
Summary of the method: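 PPARd-bla HEK293H cells (3000/well) got compound plus 300 nM L165041 agonist for 17 h at 37 C. Viability in the same wells came from CellTiter-Glo luminescence after 30 min at room temperature.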

[13] = qHTS assay to identify small molecule agonists of the farnesoid-X-receptor (FXR) signaling pathway - cell viability counter screen (AID 743218); note: nearly all actives have a fitted effect of over 45% in size
Summary of the method: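 FXR-UAS-bla HEK 293T cells exposed to compounds for 16 h at 37C. Cytotoxicity read in the same wells by CellTiter-Glo luminescence after 30 min at room temperature, following the beta-lactamase FRET read.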

[14] = qHTS assay to identify small molecule antagonists of the farnesoid-X-receptor (FXR) signaling pathway - cell viability counter screen (AID 743221; active = well fitted cell-killing curve with a large enough effect in the repeat runs, not every such curve was filed as active; note: nearly all actives have a fitted effect of over 50% in size)
Summary of the method: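 FXR-UAS-bla HEK 293T cells were treated with test compounds plus chenodeoxycholic acid (50 uM final) for 16 h at 37 C. Cell viability in the same wells was then read as CellTiter-Glo luminescence after 30 min at room temperature.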

[15] = molecular target: Peroxisome proliferator-activated receptor delta (Homo sapiens) (UniProt Q03181); test: qHTS assay to identify small molecule agonists of the peroxisome proliferator-activated receptor delta (PPARd) signaling pathway (AID 743212; calls by dose curve)
Summary of the method: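 HEK293H PPARd-bla cells; 5 h preincubation 37 C/5% CO2; compound (DMSO) 37 C; LiveBLAzer B/G FRET substrate 2 h RT; fluorescence intensity.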

[16] = molecular target: Peroxisome proliferator-activated receptor delta (Homo sapiens) (UniProt Q03181); test: qHTS assay to identify small molecule antagonists of the peroxisome proliferator-activated receptor delta (PPARd) signaling pathway (AID 743215; active = well fitted inhibition curve with a large enough effect in the signal ratio in the repeat runs, not every such curve was filed as active; the % refers to the signal ratio;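 note: cells stimulated with agonist L165041 at 300 nM final during compound exposure; series mostly up to about 62 µM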)
Summary of the method: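 PPARd-bla HEK293H cells (UAS-bla reporter) preincubated 5 h, then given compound plus 300 nM final L165041 agonist for 17 h at 37 C. Beta-lactamase activity read by LiveBLAzer B/G FRET substrate fluorescence after 2 h at room temperature.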

[17] = molecular target: Vitamin D3 receptor (Homo sapiens) (UniProt P11473); test: qHTS assay to identify small molecule agonists of the vitamin D receptor (VDR) signaling pathway (AID 743222; calls by dose curve)
Summary of the method: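 VDR-bla cells plated 4 h at 37 C, then exposed to compounds for 16 h at 37 C. Beta-lactamase reporter activity measured by fluorescence after 2 h room-temperature loading with LiveBLAzer B/G FRET substrate.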

[18] = molecular target: Vitamin D3 receptor (Homo sapiens) (UniProt P11473); test: qHTS assay to identify small molecule antagonists of the vitamin D receptor (VDR) signaling pathway (AID 743223; active = well fitted inhibition curve with a large enough effect in the signal ratio in the repeat runs, not every such curve was filed as active; the % refers to the signal ratio)
Summary of the method: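 VDR-bla cells were plated, incubated 4 h at 37C, then given compound and 1alpha,25-dihydroxyvitamin D3 (3 nM final). After 16 h at 37C, LiveBLAzer B/G FRET substrate was added for 2 h at room temperature and fluorescence read.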

[19] = molecular target: Bile acid receptor (Homo sapiens) (UniProt Q96RI1); test: qHTS assay to identify small molecule antagonists of the farnesoid-X-receptor (FXR) signaling pathway (AID 743217; active = well fitted inhibition curve with a large enough effect in the signal ratio in the repeat runs, not every such curve was filed as active; the % refers to the signal ratio)
Summary of the method: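 FXR-UAS-bla HEK 293T cells (beta-lactamase reporter) given compound plus chenodeoxycholic acid (50 uM final), 16 h at 37C. LiveBLAzer B/G FRET substrate added for 2 h at room temperature; fluorescence read.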

[20] = molecular target: Bile acid receptor (Homo sapiens) (UniProt Q96RI1); test: qHTS assay to identify small molecule agonists of the farnesoid-X-receptor (FXR) signaling pathway (AID 743220; active = well fitted activation curve with a large enough effect in the signal ratio in the repeat runs, not every such curve was filed as active; the % refers to the signal ratio)
Summary of the method: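 Beta-lactamase reporter under UAS control in GeneBLAzer FXR HEK 293T cells (5000/well) measured with LiveBLAzer FRET substrate after 2 h at room temperature. Compound exposure lasted 16 h at 37C.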

Measured: Potency

Chain of Aryl hydrocarbon receptor (Homo sapiens) (P35869 whole entry, looked up): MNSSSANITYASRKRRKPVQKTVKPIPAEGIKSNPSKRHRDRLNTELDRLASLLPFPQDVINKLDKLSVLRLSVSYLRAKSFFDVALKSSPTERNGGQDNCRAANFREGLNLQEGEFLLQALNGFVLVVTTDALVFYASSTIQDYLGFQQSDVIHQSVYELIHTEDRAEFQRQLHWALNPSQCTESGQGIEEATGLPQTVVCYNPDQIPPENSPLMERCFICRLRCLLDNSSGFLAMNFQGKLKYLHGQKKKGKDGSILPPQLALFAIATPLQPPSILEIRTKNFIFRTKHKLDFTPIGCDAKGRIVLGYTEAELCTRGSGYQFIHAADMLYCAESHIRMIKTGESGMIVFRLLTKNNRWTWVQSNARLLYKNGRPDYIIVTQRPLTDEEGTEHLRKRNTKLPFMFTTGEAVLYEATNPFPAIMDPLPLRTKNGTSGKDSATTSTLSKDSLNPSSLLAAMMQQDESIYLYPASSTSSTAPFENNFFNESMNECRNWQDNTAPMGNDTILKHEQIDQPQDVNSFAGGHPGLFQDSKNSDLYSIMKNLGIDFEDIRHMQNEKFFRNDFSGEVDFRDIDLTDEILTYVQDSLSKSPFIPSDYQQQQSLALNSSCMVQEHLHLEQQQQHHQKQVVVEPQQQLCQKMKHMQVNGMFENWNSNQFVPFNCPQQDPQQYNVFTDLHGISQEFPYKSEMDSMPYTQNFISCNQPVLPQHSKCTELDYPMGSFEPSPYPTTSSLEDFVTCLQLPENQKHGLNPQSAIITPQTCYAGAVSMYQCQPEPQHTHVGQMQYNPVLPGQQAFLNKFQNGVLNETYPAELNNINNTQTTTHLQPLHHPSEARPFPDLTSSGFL
Chain of Bile acid receptor (Homo sapiens) (Q96RI1 whole entry, looked up): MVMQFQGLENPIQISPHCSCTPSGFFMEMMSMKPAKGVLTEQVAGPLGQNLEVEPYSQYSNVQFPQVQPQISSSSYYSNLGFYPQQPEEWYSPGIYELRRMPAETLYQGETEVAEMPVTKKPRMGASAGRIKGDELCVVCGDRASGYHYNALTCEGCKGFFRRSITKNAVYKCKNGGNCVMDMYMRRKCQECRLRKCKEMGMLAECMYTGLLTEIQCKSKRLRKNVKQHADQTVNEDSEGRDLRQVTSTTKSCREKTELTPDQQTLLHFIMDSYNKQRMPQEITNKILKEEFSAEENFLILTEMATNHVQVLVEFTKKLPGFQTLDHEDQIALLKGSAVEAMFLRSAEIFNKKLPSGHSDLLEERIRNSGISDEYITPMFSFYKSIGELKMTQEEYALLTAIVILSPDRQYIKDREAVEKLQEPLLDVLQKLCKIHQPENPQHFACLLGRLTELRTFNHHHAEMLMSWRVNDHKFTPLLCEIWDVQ
Chain of Vitamin D3 receptor (Homo sapiens) (P11473 whole entry, looked up): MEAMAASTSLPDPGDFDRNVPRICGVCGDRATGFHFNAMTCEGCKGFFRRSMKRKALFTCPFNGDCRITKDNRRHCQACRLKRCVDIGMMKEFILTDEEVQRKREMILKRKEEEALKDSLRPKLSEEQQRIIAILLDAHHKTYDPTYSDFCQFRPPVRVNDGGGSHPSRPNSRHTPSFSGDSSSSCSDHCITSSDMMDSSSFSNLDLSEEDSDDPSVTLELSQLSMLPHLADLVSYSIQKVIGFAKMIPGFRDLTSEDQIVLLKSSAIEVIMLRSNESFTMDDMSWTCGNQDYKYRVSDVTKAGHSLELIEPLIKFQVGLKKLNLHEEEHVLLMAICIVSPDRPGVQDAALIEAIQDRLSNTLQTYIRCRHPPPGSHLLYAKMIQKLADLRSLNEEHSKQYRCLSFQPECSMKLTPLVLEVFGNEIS
Chain of Peroxisome proliferator-activated receptor delta (Homo sapiens) (Q03181 whole entry, looked up): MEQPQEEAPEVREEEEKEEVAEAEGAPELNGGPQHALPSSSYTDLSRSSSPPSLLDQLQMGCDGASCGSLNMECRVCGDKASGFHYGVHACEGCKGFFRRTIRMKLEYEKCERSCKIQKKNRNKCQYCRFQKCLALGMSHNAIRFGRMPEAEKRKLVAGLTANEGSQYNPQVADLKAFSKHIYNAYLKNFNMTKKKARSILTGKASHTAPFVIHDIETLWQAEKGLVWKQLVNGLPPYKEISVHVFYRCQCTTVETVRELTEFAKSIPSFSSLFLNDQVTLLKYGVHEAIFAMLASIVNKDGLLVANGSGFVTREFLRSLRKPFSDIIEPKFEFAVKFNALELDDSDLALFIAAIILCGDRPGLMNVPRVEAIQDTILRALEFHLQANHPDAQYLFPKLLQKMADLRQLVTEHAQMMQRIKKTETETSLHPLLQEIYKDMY
Chain of Peroxisome proliferator-activated receptor gamma (Homo sapiens) (P37231 whole entry, looked up): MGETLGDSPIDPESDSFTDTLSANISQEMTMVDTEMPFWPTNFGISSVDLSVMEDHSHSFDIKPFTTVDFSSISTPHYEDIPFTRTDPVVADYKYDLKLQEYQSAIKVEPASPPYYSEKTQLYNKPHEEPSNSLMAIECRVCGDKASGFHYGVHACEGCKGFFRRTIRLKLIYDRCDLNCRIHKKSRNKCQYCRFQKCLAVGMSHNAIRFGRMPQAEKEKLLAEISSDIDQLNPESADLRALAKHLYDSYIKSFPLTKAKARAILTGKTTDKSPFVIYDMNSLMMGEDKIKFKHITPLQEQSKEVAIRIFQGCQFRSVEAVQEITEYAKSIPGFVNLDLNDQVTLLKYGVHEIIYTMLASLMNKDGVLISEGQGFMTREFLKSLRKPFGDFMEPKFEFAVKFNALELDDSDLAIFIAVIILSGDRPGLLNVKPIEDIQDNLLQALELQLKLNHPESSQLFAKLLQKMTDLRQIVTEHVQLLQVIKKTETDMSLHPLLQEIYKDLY

CCCCC1CCC(=O)O1 (stereo not given)
not listed: [15] | [16] | [17] | [18] | [19] | [20]
inactive: all other assays above

CCCCNCCCC
not listed: [12] | [19] | [20]
inactive: all other assays above

Cc1c(-c2ccccc2)oc2c(C(=O)OCCN3CCCCC3)cccc2c1=O
not listed: [14] | [15] | [19] | [20]
inactive: all other assays above

CC(=O)N[C@@H](CC(C)C)C(=O)O
not listed: [12] | [13] | [16]
inactive: all other assays above

CN(C)CCOc1ccccc1Cc1ccccc1
not listed: [11] | [14] | [19] | [20]
inactive: all other assays above

CCCNC(C)(C)COC(=O)c1ccccc1
active: [4] 338 nM
not listed: [11] | [19] | [20]
inactive: all other assays above

CCN[C@H]1CN(CCCOC)S(=O)(=O)c2sc(S(N)(=O)=O)cc21
not listed: [15] | [19] | [20]
inactive: all other assays above

CCCCCCCCCC#N
not listed: [11] | [18] | [19] | [20]
inactive: all other assays above

CC(C)(C)c1ccc(OC(=O)c2ccccc2O)cc1
not listed: [15] | [16]
inactive: all other assays above

C1CSCCS1
not listed: [18] | [19] | [20]
inactive: all other assays above

CCOC(=O)C1CC(=O)C(=C(O)C2CC2)C(=O)C1 (stereo not given)
not listed: [13]
inactive: all other assays above

CCCN(CCC)C(=O)C(CCC(=O)O)NC(=O)c1ccccc1 (stereo not given)
not listed: [11] | [18] | [19] | [20]
inactive: all other assays above

CCCNC(C)C(=O)Nc1c(C)csc1C(=O)OC (stereo not given)
not listed: [15] | [16] | [19] | [20]
inactive: all other assays above

COc1cc(Cl)ccc1Cl
not listed: [12] | [19] | [20]
inactive: all other assays above

CCc1nnc(NS(=O)(=O)c2ccc(N)cc2)s1
not listed: [15] | [16]
inactive: all other assays above

COc1cc(N)c(Cl)cc1C(=O)NC1CCN(Cc2ccccc2)CC1
not listed: [13]
inactive: all other assays above
